According to PubChem BioAssay AID540259 (Broad Institute, 2011):
Potency and affinity values are given separately. Activity calls are given as the source filed them.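 Rule for the calls: active = cell killing, meaning signal decrease, with fitted half-maximal dose at or below ten times the top valid tested dose; inconclusive = poor fit, or flat curve with 30 to 70% signal loss; inactive = the rest.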

assay: HeLa cell cytotoxicity, dose response, cytotoxicity control for MITF activator project, CellTiter-Glo luminescence, cherry-pick samples (AID 540259); conditions: HeLa viability, CellTiter-Glo ATP luminescence, 24 h; series mostly up to 35 µM; activity change, negative = cytotoxicity: at the top concentration;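 note: 0% = DMSO neutral control and -100% = mitoxantrone positive control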

| SMILES | activity change, negative = cytotoxicity |
| --- | --- |
| CSc1ccccc1OCc1cc(C(=O)N[C@H]2CCCCNC2=O)no1 | 11.5% (inactive) |
| COc1ccc2oc(=O)c(C(=O)N3CCN(c4ccccc4C)CC3)cc2c1 | 6.89% (inactive) |
| c1ccc(SCc2nc(-c3ccccn3)no2)cc1 | 17% (inactive) |
| CC(C)(C)c1ccc(C(=O)NCc2ccccc2)cc1 | -4.79% (inactive) |
| COc1ccccc1NC(=O)Nc1nc2ccc(S(N)(=O)=O)cc2s1 | 12.1% (inactive) |
| Cc1[nH]n(-c2cccc(Cl)c2)c(=O)c1C=NCC(C)C | 11% (inactive) |
| O=C(Nc1ccc(C(F)(F)F)cc1)c1ccccc1 | 9.08% (inactive) |
| O=C(Cc1ccccc1)Nc1ccc2c(c1)OC1(CCCC1)O2 | 10.1% (inactive) |
| O=C(CC1CCCC1)Nc1ccc(Br)cc1 | -3.11% (inactive) |
| O=C(Nc1cccc(F)c1)NC1CCCCCCC1 | -4.47% (inactive) |
| Cc1ccc(Nc2ncc3c(n2)CC(C)(C)CC3=O)cc1 | 0.285% (inactive) |
| Cc1ccnc(NC(=O)C2CC(=O)N(Cc3ccccc3)C2)c1 (centres undefined) | 18.2% (inactive) |
| c1ccc(CSCc2cn3ccsc3n2)cc1 | 4.42% (inactive) |
| Cc1ccc2cc(NC(=O)c3ccccc3C)ccc2n1 | 0.529% [at 11 µM] (inactive) |
